This is a sample that favours compounds with a hit; in the whole collection about 2.8% have one here.
Shn3 3UTR inh: Schnurri-3 reporter inhibition in Clone20 osteoblasts; AID 588674; Clone20 osteoblast Shn3 3'UTR firefly luciferase, 24 h; 0.52% of 360,000 active; inhibition, % at 12.5 µM;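 active means mean inhibition of at least 75% with every replicate also reaching 75%; inconclusive means mean inhibition at least 75% but some replicate below; inactive means mean inhibition below 75%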;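 further: 0% = median of neutral control wells and 100% = pilot-screen positive control compound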
EBV LMP1 NFkB: reduces LMP1-driven NF-kappaB luciferase signal; LMP1-induced NF-kappaB luciferase reporter cells, luminescence; AID 504558; 0.69% of 350,000 active; inhibition, % at 12.5 µM; in the data active means inhibition above about 41%; inconclusive means no clear call, values can overlap the other calls;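 further: 0% = neutral control wells and 100% = reference inhibitor control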
Peg3 prom inh-1: Peg3 promoter activity inhibition; HeLa PEG-Prom luciferase reporter, luminescence, overnight; inhibition, % at 20 µM; 1.7% of 360,000 active; AID 588405;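 active means inhibition of at least 50% at 20 µM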
MITF TRPM1 inh: inhibitors of MITF-driven TRPM1 promoter in melanoma cells; inhibition, % at 12.5 µM; SK-MEL-5 TRPM1 promoter luciferase, 24 h; 0.83% of 330,000 active;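 active means mean inhibition across replicates of 60% or more, whatever share of single replicates reaches that level; inconclusive means some that reach 60%, reason not given; inactive means mean inhibition across replicates below 60%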
HIF-2a inh: inhibitors of HIF-2a. 786-0 RCC cells HIF-2a reporter, luciferase luminescence, overnight. inhibition, % at 18.8 µM. 0.72% of 360,000 active. AID 624352;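 active means inhibition of the luminescence signal of 40% or more relative to plate controls, in a single-dose primary screen at 18.75 µM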
PAX8 inh HTS: PAX8 transcriptional activity inhibition. RMG-I TPO-luciferase reporter, SteadyGlo, 24 h. inhibition, % at 12.6 µM. 1.2% of 360,000 active. AID 652154;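 active means mean replicate inhibition at least 60% with every replicate also reaching 60%; inconclusive means only one of the two criteria is met; inactive means mean below 60% and not all replicates reaching 60%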;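 further: luciferase light reporting Pax8 driven TPO promoter activity; plate controls were median of neutral control wells for no effect and mitoxantrone controls for full effect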
Peg3 prom inh-2: confirmation of Peg3 promoter inhibitors | shares compounds with Peg3 prom inh-1 | inhibition, % at 20 µM | 84% of 1,300 active | HeLa PEG-Prom luciferase reporter, luminescence, overnight | AID 602417;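 active means at 20 µM dose, 40% or more inhibition averaged across four replicates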
The depositor's hits bear a star; ? = inconclusive; . = no result given; ! = a repeat was not active.

SMILES | Shn3 3UTR inh | EBV LMP1 NFkB | Peg3 prom inh-1 | MITF TRPM1 inh | HIF-2a inh | PAX8 inh HTS | Peg3 prom inh-2
Cc1ccc(-n2cc(CNCCCn3ccnc3C)c(-c3ccc(F)cc3)n2)cc1 | 82 | -54 | 112* | 72* | -5 | -20 | 98*
CO[C@@H]1CN(C)C(=O)c2cc(NC(=O)C3CCC3)ccc2OC[C@@H](C)N(Cc2ccc(F)cc2)C[C@H]1C | . | . | . | . | . | 15 | .
CCOC(=O)c1ccc(N2N=C(C)/C(=C/C=C/c3ccco3)C2=O)cc1 | -14 | -10 | -21 | 6 | -4 | 5 | .
C=C(C)CN(CC)c1nc(N)c2c(N)nc3c(c2c1C#N)CC(=O)N3C12CC3CC(CC(C3)C1)C2 | 76 | 5 | 15 | 6 | 5 | 32 | .
NC1=NC[C@H](Cc2ccccc2)N1CCc1cc(C(F)(F)F)cc(C(F)(F)F)c1 | 1 | -7 | 85* | 3 | 4 | 20 | 53*
Cc1ccccc1CNC(=O)C1CCCN(c2nnc(C)c3c(C)n(-c4ccccc4)nc23)C1 (stereo not given) | -11 | -3 | 63* | 82* | 25 | 95* | 81*
CC(C)NC(=O)Nc1ccc2c(c1)CC(=O)N([C@H](C)CO)C[C@@H](C)[C@@H](CN(C)S(C)(=O)=O)O2 | . | . | . | . | . | -1 | .
CC(C)C1C(=O)N(Cc2cn(CCC3OCCCO3)nn2)CCS(=O)(=O)N1Cc1ccc(-c2ccc(Cl)cc2)cc1 (stereo not given) | 1 | -8 | -7 | . | -1 | -4 | .
CN(Cc1c(C(=O)N/N=C/c2ccc(F)cc2)nnn1-c1nonc1N)C1CCCCC1 | 1 | 0 | 2 | -3 | 5 | -4 | .
O=C(C[C@H]1C[C@H]2c3cc(NC(=O)CC4CC4)ccc3O[C@H]2[C@@H](CO)O1)NCc1ccc(-c2ccccc2)cc1 | . | . | . | . | . | -5 | .
CCC(C)Oc1cc(-c2ccnc(Nc3cccc(Cl)c3)n2)ccn1 (stereo not given) | -31 | -105 | 100* | 20 | 11 | -84 | 92*
COc1ccc(NC(=O)N(C)C[C@@H]2Oc3ncc(C#CCN(C)C)cc3C(=O)N([C@@H](C)CO)C[C@H]2C)cc1 | . | . | . | . | . | -29 | .
CCOc1ccccc1NC(=O)c1oc2ccccc2c1NC(=O)C1CCCO1 (stereo not given) | -18 | -11 | 74* | -3 | 6 | 24 | 40
N#C/C(=C\c1ccc(OCc2ccc(C(=O)O)cc2)cc1)C(=O)N1CCOCC1 | 54 | 84* | 71* | 85* | -20 | 87* | 76*
CO[C@H]1CN(C)C(=O)c2cc(NC(=O)C3CCC3)ccc2OC[C@H](C)N(C(=O)NC(C)C)C[C@H]1C | . | . | . | . | . | -9 | .
c1ccc(-c2nc(-c3ccccn3)no2)cc1 | 16 | 41* | 76* | 53 | 33 | . | 46*
Cc1nn(CC(=O)Nc2ccccc2)c(=O)c2ccccc12 | 4 | -5 | 10 | -8 | 7 | 10 | .
COc1cc(NC(=O)c2nccn2C)cc(C(=O)Nc2cccc(C(F)(F)F)c2)c1 | 12 | -25 | 53*! | 36 | -24 | 33 | 33
CCc1cccc(CC)c1NC(=S)NCCc1c(C)[nH]c2ccc(C)cc12 | 17 | -5 | 69* | 3 | 2 | 15 | 85*
Cc1ccc(C(C(=O)NCc2ccco2)N(C(=O)CNC(=O)c2cccs2)c2c(C)cccc2C)cc1 (stereo not given) | 31 | -4 | 66* | 13 | 20 | 2 | 23
CC1(Cc2ccc(Cl)c(Cl)c2)C(=O)Nc2ccc(S(=O)(=O)NC3CCCCC3)cc21 (stereo not given) | 24 | . | 69* | . | 0 | 42 | 68*
CN(CCOc1ccc(Cl)cc1)C(=O)c1cc(-c2ccco2)nc2ccccc12 | 3 | 11 | 64* | 8 | 2 | 42 | 79*
CC(C)NC(=O)Nc1cccc2c1O[C@H](CN(C)C(=O)NC(C)C)[C@H](C)CN([C@@H](C)CO)C2=O | . | . | . | . | . | -12 | .
O=C(CN(c1ccc(Cl)cc1)S(=O)(=O)c1ccc(Cl)c([N+](=O)[O-])c1)NCCc1ccccc1 | 36 | 9 | 87* | 51 | 7 | 79* | 31
N#CC1(NC(=O)CN2C(=O)c3ccccc3C2=O)CCCCC1 | -14 | -13 | 5 | 4 | 18 | 2 | .
SMILES | Shn3 3UTR inh | EBV LMP1 NFkB | Peg3 prom inh-1 | MITF TRPM1 inh | HIF-2a inh | PAX8 inh HTS | Peg3 prom inh-2
CCN1CCN(c2ccc(S(=O)(=O)N3CCOCC3)cc2NC(=O)/C=C/c2ccc([N+](=O)[O-])cc2)CC1 | 3 | 2 | 70* | 64* | -13 | 72* | 75*
CCC(=O)N(C)C[C@H]1Oc2cc(C#CCC3CCCC3)ccc2S(=O)(=O)N([C@@H](C)CO)C[C@H]1C | . | . | . | . | . | -13 | .
C[C@@H]1CN([C@H](C)CO)C(=O)Cc2cc(NC(=O)CCCCCC(=O)Nc3ccccc3N)ccc2O[C@H]1CN(C)Cc1ccc(C(F)(F)F)cc1 | . | . | . | . | . | 21 | .
CCS(=O)(=O)Nc1ccc2c(c1)C(=O)N(C)[C@@H]1CC[C@H](CC(=O)Nc3ccccc3)O[C@@H]1CO2 | . | . | . | . | . | 2 | .
COCC(=O)Nc1ccc2c(c1)C(=O)N(C)[C@H]1CC[C@H](CC(=O)Nc3cccc(C)c3)O[C@@H]1CO2 | . | . | . | . | . | 12 | .
COC1CCCN(Cc2cn(C)nc2-c2ccc(Oc3ccccc3)cc2)C1 (stereo not given) | 21 | 4 | 7 | -15 | 5 | 3 | .
COc1ccc(S(=O)(=O)Nc2ccc3c(c2)CC(=O)N([C@@H](C)CO)C[C@@H](C)[C@@H](CN(C)C(=O)NC2CCCCC2)O3)cc1 | . | . | . | . | . | -26 | .
CCOC(=O)N1CCN(S(=O)(=O)c2ccc(C(=O)NNc3nc4cc(C)cc(C)c4s3)cc2)CC1 | 82 | 5 | 46 | 55 | 13 | . | .
C=C1CC(Cn2cc(Br)c(=O)[nH]c2=O)(c2ccc(-c3ccccc3)cc2)OC1=O (stereo not given) | 95* | 17 | 100* | 109* | 94* | 99* | 98*
CCc1ccccc1N(CC)C(=O)C1CCN(c2ncnc3c2nc2n3CCCCC2)CC1 | 11 | 2 | 56* | 38 | 24 | 35 | 37
Cc1cccc2sc(N(CCCN(C)C)C(=O)c3sc4ccccc4c3Cl)nc12 | -6 | -3 | -22 | 1 | 10 | -3 | .
CCCNC(=O)Nc1ccc2c(c1)OC[C@@H](C)N(Cc1cncnc1)C[C@H](C)[C@@H](OC)CN(C)C2=O | . | . | . | . | . | 1 | .
CC(NNC(=S)N1CCN(c2ccccn2)CC1)c1nccc2ccccc12 (stereo not given) | 93* | 72* | 92* | 86* | 52* | 72* | 87*
COc1ccc2nc3cc(Cl)ccc3c(C#N)c2c1 | 3 | 1 | -15 | -13 | -41 | 19 | .
CCn1cc(C(=O)NCCC(C)C)c(=O)c2cc(F)c(N3CCN(C(=O)c4ccco4)CC3)cc21 | -7 | 14 | 64* | 17 | 12 | 8 | 49*
Cc1ccc(S(=O)c2ccc([N+](=O)[O-])c3nonc23)cc1 (stereo not given) | 5 | 5 | 51* | . | 0 | -1 | 98*

High-throughput results: PubChem BioAssay, several laboratories
